# Source: PubChem BioAssay AID623946 (Vanderbilt Specialized Chemistry Center, 2012)
# A number with no mark means an inactive call. Active and inactive are the calls of the source.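 How the source made its calls: active means compounds whose rat M5 calcium response changes with dose, giving a fitted curve judged by the depositor; inactive means the rest, with no dose-dependent response.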
# Target: Muscarinic acetylcholine receptor M5 (Rattus norvegicus) (UniProt P08911)
# Assay: rat M5 muscarinic receptor PAM counter-screen, SAR follow-up, selectivity assay for M4 PAM optimization project, CHO-K1 cells, calcium fluorescence, ACh EC20 (AID 623946)
# Conditions: CHO-K1 rM5, calcium fluorescence, ACh EC20 potentiation; series mostly up to 30 µM; % ACh max response: at the top concentration
# Sequence of Muscarinic acetylcholine receptor M5 (Rattus norvegicus) (P08911 whole entry, looked up): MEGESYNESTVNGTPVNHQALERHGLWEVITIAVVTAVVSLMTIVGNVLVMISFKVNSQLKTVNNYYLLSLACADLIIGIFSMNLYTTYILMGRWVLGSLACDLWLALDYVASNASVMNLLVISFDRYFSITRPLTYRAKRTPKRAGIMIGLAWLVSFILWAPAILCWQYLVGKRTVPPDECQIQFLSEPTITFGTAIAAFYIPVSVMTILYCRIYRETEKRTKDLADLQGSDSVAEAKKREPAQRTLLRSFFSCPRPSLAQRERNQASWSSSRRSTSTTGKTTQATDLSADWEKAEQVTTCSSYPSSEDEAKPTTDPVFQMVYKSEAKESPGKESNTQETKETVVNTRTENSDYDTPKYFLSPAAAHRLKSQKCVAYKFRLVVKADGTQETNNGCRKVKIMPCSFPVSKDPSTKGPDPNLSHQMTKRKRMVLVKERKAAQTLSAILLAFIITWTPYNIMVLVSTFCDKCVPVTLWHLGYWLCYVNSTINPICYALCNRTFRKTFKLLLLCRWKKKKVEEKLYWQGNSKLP
Structure (SMILES),outcome,% ACh max response
Cc1nc2sc(C(=O)NCc3ccc4c(c3)OCO4)c(N)c2c(C)c1Cl,inactive,–
Cc1nc2sc(C(=O)NCc3cccnc3)c(N)c2c(C)c1Cl,inactive,–
Cc1nc2sc(C(=O)NCc3nccs3)c(N)c2c(C)c1Cl,–,18.3
Cc1nc2sc(C(=O)NCc3cccc(F)c3F)c(N)c2c(C)c1Cl,–,16.2
Cc1nc2sc(C(=O)NCc3ccccc3)c(N)c2c(C)c1Cl,inactive,–
COc1ccc(C)c2sc(NC(=O)c3ccncc3)nc12,–,16
Cc1nc2sc(C(=O)NCCc3ccncc3)c(N)c2c(C)c1Cl,–,19.3
Cc1nc2sc(C(=O)NCc3ccncn3)c(N)c2c(C)c1Cl,–,15.2
Cc1nc2sc(C(=O)NC3CC3)c(N)c2c(C)c1Cl,–,17.9
Cc1nc2sc(C(=O)NCc3ccncc3)c(N)c2c(C)c1Cl,inactive,–
